Measurements: PubChem BioAssay (NCI)
Compounds without any hit were thinned out: in the full panel of roughly 79,000, 15% have a hit. The source made the active and inactive calls. No stated cut-off is given here; in the data, active means growth inhibition above about 70%; inactive means the rest.

How the values were obtained:
[1] = NCI Yeast Anticancer Drug Screen. Data for the rad52 strain (AID 147);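 further: 0% = growth of vehicle-treated control cultures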; details: S. cerevisiae rad52 mutant growth inhibition, hits give high values
Outline: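 Inhibition of yeast growth, referenced to vehicle controls, was the measured output for a strain with defective DNA damage repair.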

[2] = NCI Yeast Anticancer Drug Screen. Data for the wt1 strain (AID 149);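 further: 0% = growth of vehicle-treated wt1 cultures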; details: S. cerevisiae wt1 strain (SPY 50644) growth inhibition, hits give high values
Outline: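 The wt1 strain was treated with compounds, and growth was compared with vehicle-treated cultures to give inhibition.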

[3] = NCI Yeast Anticancer Drug Screen. Data for the rad50EPP+ strain (AID 151);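 further: 0% = growth of vehicle-treated control cultures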; details: S. cerevisiae rad50 mutant strain, hits give high values
Outline: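 Genetically defined yeast (rad50EPP+, DNA damage repair alteration) is grown with compound, and inhibition of growth is expressed relative to vehicle-treated controls.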

[4] = NCI Yeast Anticancer Drug Screen. Data for the mgt1 strain (AID 153); details: S. cerevisiae mgt1 mutant growth inhibition, hits give high values
Outline: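 In the mgt1 strain, test compounds were added and growth inhibition was determined relative to vehicle-treated controls.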

[5] = NCI Yeast Anticancer Drug Screen. Data for the rad50 strain (AID 155);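 further: 0% = growth of vehicle-only cultures of the same strain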; details: S. cerevisiae rad50 strain growth inhibition, hits give high values
Outline: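 Cells are treated with compound, grown, and their growth is then scored against vehicle-only cultures of the same repair-deficient yeast strain.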

[6] = NCI Yeast Anticancer Drug Screen. Data for the mec2-1 strain (AID 157); details: S. cerevisiae mec2-1 strain, hits give high values
Outline: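 Each compound was tested on mec2-1 yeast, a strain altered in DNA damage repair or cell cycle control. Growth inhibition is reported relative to vehicle.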

[7] = NCI Yeast Anticancer Drug Screen. Data for the rad14 strain (AID 159);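 further: 0% = growth of vehicle-treated control cultures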; details: S. cerevisiae rad14 strain growth inhibition, hits give high values
Outline: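 Readout: yeast growth inhibition, referenced to vehicle-only cultures. Strain bears a defined alteration in DNA damage repair.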

[8] = NCI Yeast Anticancer Drug Screen. Data for the sgs1 mgt1 strain (AID 161);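 further: 0% = growth of cultures given vehicle only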; details: S. cerevisiae sgs1 mgt1 strain, hits give high values
Outline: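 Read-out: growth inhibition vs vehicle controls. Cells: mutant yeast strain deficient in DNA damage repair.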

[9] = NCI Yeast Anticancer Drug Screen. Data for the CLN2oe strain (AID 163);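 further: 0% = growth of vehicle-only control cultures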; details: S. cerevisiae CLN2oe strain, hits give high values
Outline: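 First, the altered yeast strain was treated with each compound; second, its growth was measured; finally, inhibition was derived by comparison with vehicle controls.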

[10] = NCI Yeast Anticancer Drug Screen. Data for the cln2 rad14 strain (AID 165);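 further: 0% = growth equal to vehicle treated cultures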; details: S. cerevisiae cln2 rad14 strain, hits give high values
Outline: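 Test compounds were added to cln2 rad14 yeast cultures; inhibition of growth was then determined by comparison with vehicle treatment.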

[11] = NCI Yeast Anticancer Drug Screen. Data for the bub3 strain (AID 167); details: S. cerevisiae bub3 mutant strain, hits give high values
Outline: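 Part of a panel of yeast mutants defective in DNA damage repair or cell cycle regulation. Each strain is grown with compound, and inhibition is calculated relative to solvent-treated cultures.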

[12] = NCI Yeast Anticancer Drug Screen. Data for the wt2 strain (AID 169);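 further: 0% = growth of vehicle-treated yeast cultures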; details: S. cerevisiae wt2 strain growth inhibition, hits give high values
Outline: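 The panel's yeast strains carry defined changes in DNA repair or cell cycle genes. Each strain is grown with compound, and growth loss is scored relative to vehicle.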

[13] = NCI Yeast Anticancer Drug Screen. Data for the sgs1 strain (AID 173);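 further: 0% = growth of vehicle-only control cultures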; details: S. cerevisiae sgs1 mutant, hits give high values
Outline: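 Vehicle-treated cultures served as reference for growth inhibition of a yeast strain altered in DNA damage repair or cell cycle control after compound exposure.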

[14] = NCI Yeast Anticancer Drug Screen. Data for the mlh1 rad18 strain (AID 175); details: S. cerevisiae mlh1 rad18 strain growth inhibition, hits give high values
Outline: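 Inhibition values reflect reduced growth of mutant yeast versus vehicle-treated controls following compound exposure; the mutations affect DNA damage repair.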

[15] = NCI Yeast Anticancer Drug Screen. Data for the rad18 strain (AID 177); details: S. cerevisiae rad18 mutant growth inhibition, hits give high values
Outline: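 Steps: expose repair-mutant yeast to compound; measure growth; express as inhibition relative to vehicle control.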

[16] = at 5.0 µM (retest, dose inferred, filed as 0.5)
[17] = at 50.0 µM (retest, dose inferred, filed as 5.0)

Measured: growth inhibition

CCCCc1cc(O)ccc1O
active: [3]; at 33.0 µM 77% | [3]; at 100.0 µM 88% | [5]; [17] 87%
inactive: [1]; at 1.2 µM 2% | [1]; at 3.7 µM 13% | [1]; at 11.0 µM 24% | [1]; at 33.0 µM 27% | [1]; at 100.0 µM 29% | [2]; at 1.2 µM -2% | [2]; at 3.7 µM -2% | [2]; at 11.0 µM 0% | [2]; at 33.0 µM 3% | [2]; at 100.0 µM 1% | [3]; at 1.2 µM 13% | [3]; at 3.7 µM 34% | [3]; at 11.0 µM 57% | [4]; at 1.2 µM -4% | [4]; at 3.7 µM -1% | [4]; at 11.0 µM 1% | [4]; at 33.0 µM 0% | [4]; at 100.0 µM 10% | [5]; at 1.2 µM 6% | [5]; at 3.7 µM 12% | [5]; [16] -81% | [5]; at 11.0 µM 32% | [5]; at 33.0 µM 54% | [5]; at 50.0 µM 20.7% | [5]; at 100.0 µM 62% | [6]; at 1.2 µM 4% | [6]; at 3.7 µM 2% | [6]; [16] -37% | [6]; at 11.0 µM 1% | [6]; at 33.0 µM 17% | [6]; [17] -13% | [6]; at 50.0 µM 11.2% | [6]; at 100.0 µM 28% | [7]; at 1.2 µM 2% | [7]; at 3.7 µM 3% | [7]; at 11.0 µM 18% | [7]; at 33.0 µM 31% | [7]; at 100.0 µM 35% | [8]; [16] -48% | [8]; [17] 6% | [8]; at 50.0 µM 43.7% | [9]; at 1.2 µM -3% | [9]; at 3.7 µM 1% | [9]; at 11.0 µM 3% | [9]; at 33.0 µM 11% | [9]; at 100.0 µM 21% | [10]; [16] -54% | [10]; [17] -31% | [10]; at 50.0 µM 19.5% | [11]; at 1.2 µM -9% | [11]; at 3.7 µM -1% | [11]; [16] -63% | [11]; at 11.0 µM -5% | [11]; at 33.0 µM 5% | [11]; [17] 3% | [11]; at 50.0 µM 27.6% | [11]; at 100.0 µM 19% | [12]; at 1.2 µM 0% | [12]; at 3.7 µM -1% | [12]; at 11.0 µM 1% | [12]; at 33.0 µM 3% | [12]; at 100.0 µM 6% | [13]; at 1.2 µM 0% | [13]; at 3.7 µM 6% | [13]; at 11.0 µM 10% | [13]; at 33.0 µM 24% | [13]; at 100.0 µM 42% | [14]; [16] -86% | [14]; [17] 42% | [14]; at 50.0 µM 64.3% | [15]; at 1.2 µM 3% | [15]; at 3.7 µM 7% | [15]; at 11.0 µM 15% | [15]; at 33.0 µM 26% | [15]; at 100.0 µM 31%
